# Reference: PubChem BioAssay
# Where “and” joins values, the source holds several entries; their conditions need not be identical. Equal entries are not always repeated. Calls of active or inactive are those of the source. Rule as the data show it, unless noted: active = inhibition above about 80%; inactive = the rest.
# Legend:
# [1] = viability loss with induced miR-34 in A549 – imaging, A549 dox-inducible miR-34, nuclei and caspase counts, primary screen (AID 1347080;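 active = compounds whose cell count with miR-34 switched on is under 0.7 times the count with it off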); conditions: A549 miR-34 inducible, Hoechst nuclei count, 48 h
# [2] = MELAS cybrid and Rieske KO viability enhancers – cell-based, MELAS cybrids, Rieske KO mouse fibroblasts, CellTiter-Glo, primary screen (AID 1508586;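 active = mean z-score across replicates of 1.96 or higher in either the MELAS or the Rieske mutant cell line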;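 also: z relative to plate mean and SD of compound and empty wells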); conditions: low glucose
# [3] = galactose survival enhancers in mitochondrial complex I cybrids – cell-based, galactose medium, ATP luminescence, primary screen (AID 1645843;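 active = z-score of at least 1.8 in each of two replicates, scored against plate mean and spread of sample wells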;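 also: positive z means more ATP and so rescue of galactose-driven cybrid death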); conditions: complex I mutant cybrid cells, 72 h, stronger effect = higher value
# [4] = growth inhibition, single agent or in combination, cell-based, chromothripsis tumors, cisplatin or BGB combos (AID 1671449); conditions: LFS_MB_P medulloblastoma cells;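 also: cells exposed for 96 hours; 0% = vehicle DMSO and 100% = killing by high DMSO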
# [5] = growth inhibition, single agent and combos, cell-based, chromothripsis tumors, cisplatin or BGB combos (AID 1671450); conditions: HDN33 neuroblastoma cells, stronger effect = higher value;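 also: cells exposed to compound for four days; 0% = vehicle DMSO and 100% = cell killing by high DMSO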
# [6] = growth inhibition, single agents and combos, ICB984, cell-based, cisplatin or BGB combos, synergistic combos for chromothripsis tumors (AID 1671451; call rule not given here;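 also: cells exposed for 96 hours before readout; 0% = vehicle DMSO and 100% = killing by high DMSO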); conditions: ICB984 medulloblastoma cells, drug combinations, stronger effect = higher value
# [7] = growth inhibition, single agents and combos, LFS_MB_1R, cell-based, cisplatin or BGB combos, synergistic combos for chromothripsis tumors (AID 1671452); conditions: LFS_MB_1R medulloblastoma cells, stronger effect = higher value;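 also: cells exposed for 96 hours before readout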
# [8] = growth inhibition, single agents and combos, HTB85, cell-based, BGB or cisplatin IC20 combos, synergistic combos for chromothripsis tumors (AID 1671453); conditions: HTB85 osteosarcoma cells, drug combinations, stronger effect = higher value;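 also: cells exposed for 96 hours before readout; 0% = vehicle DMSO and 100% = high DMSO killing control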
# [9] = growth inhibition, single agents and combos, CRL2098, cell-based, BGB or cisplatin IC20 combos, synergistic combos for chromothripsis tumors (AID 1671454); conditions: CRL2098 osteosarcoma cells, drug combinations, stronger effect = higher value;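 also: cells exposed for 96 h before readout; 0% = vehicle DMSO and 100% = killing by high DMSO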
# [10] = growth inhibition, single agents and combos, HD-MB03, cell-based, BGB or cisplatin IC20 combos, synergistic combos for chromothripsis tumors (AID 1671455; in the data active = inhibition above about 83%;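 also: 0% = vehicle DMSO and 100% = high DMSO as cytotoxic control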); conditions: HD-MB03 medulloblastoma cells, stronger effect = higher value
# [11] = growth inhibition, single agents and combos, UWB1.289, cell-based, BGB or cisplatin combos, synergistic combos for chromothripsis tumors (AID 1671456); conditions: UWB1.289 ovarian carcinoma cells, stronger effect = higher value;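 also: cells exposed to compound for four days; 0% = vehicle DMSO and 100% = killing by high DMSO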
# [12] = growth inhibition, single agents and combos, LFS_MB_2R, cell-based, cisplatin combos, synergistic combos for chromothripsis tumors (AID 1671457); conditions: LFS_MB_2R medulloblastoma cells, stronger effect = higher value;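 also: cells exposed to compound for four days before readout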
# [13] = growth inhibition, MDA-MB-436, cell-based, BGB or cisplatin combos, synergistic combos for chromothripsis tumors (AID 1671458; call rule not given here;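 also: cells exposed for 96 hours; 0% = vehicle DMSO and 100% = killing by high DMSO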); conditions: MDA-MB-436 breast carcinoma growth inhibition, drug combinations, stronger effect = higher value
# [14] = UWB1.289_BRCA1 ovarian cancer growth, cell-based, BGB or cisplatin combinations (AID 1671459); conditions: UWB1.289 BRCA1 ovarian carcinoma, drug combinations, stronger effect = higher value
# [15] = drug combination toxicity in non-malignant astrocytes – cell-based, BGB or cisplatin IC20 combos, cytotoxicity control for chromothriptic childhood tumor combination screen (AID 1671460); conditions: Human astrocytes, viability inhibition, drug combinations, at 0.5 µM, stronger effect = higher value;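 also: cells exposed to compounds for 96 hours before viability readout; 0% = vehicle and 100% = killing control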
# [16] = BT084 cell growth, single and combined drugs, ICGC_MB145, cisplatin and BGB IC40 combos (AID 1671461); conditions: BT084 medulloblastoma cells, drug combinations, stronger effect = higher value;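 also: cells exposed to drugs for 96 hours; 0% = vehicle DMSO and 100% = high DMSO full killing control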
# [17] = RCMB18 cell growth, single agent and combined, cisplatin and BGB IC40 combos (AID 1671462); conditions: RCMB18 medulloblastoma cells, stronger effect = higher value;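 also: cells exposed to compound for four days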
# [18] = CRL1545 cell growth, single agent and combined, cisplatin and BGB IC20 combos (AID 1671464); conditions: CRL1545 osteosarcoma cells, stronger effect = higher value;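 also: cells exposed to compound for 96 hours before readout; 0% = vehicle DMSO and 100% = high DMSO killing control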
# [19] = stronger effect = lower value, cell number ratio, induced over uninduced
# [20] = measured here: relative caspase fold change +Dox/-Dox
# [21] = measured here: total cells with miR-34 induction, stronger effect = lower value
# [22] = measured here: total cells without miR-34 induction
# [23] = MELAS cybrid survival, CellTiter-Glo 48 h, stronger effect = higher value
# [24] = Rieske KO mouse fibroblast survival, CellTiter-Glo 72 h
# [25] = measured here: combination with BGB IC40, at 0.05 µM
# [26] = measured here: with BGB IC20 combination, at 0.5 µM
# [27] = measured here: with cisplatin IC20 combination, at 0.5 µM
# [28] = measured here: combination with cisplatin, at 0.5 µM
# [29] = measured here: combination with cisplatin, at 5 µM
smiles,measurement,setting,value
COc1ccc(CN2CCN(c3cc(C)nc(N)n3)CC2=O)cc1,fold change,[1]; [19],0.879 (inactive)
same,fold change,[1]; [20],1.5
same,cell count,[1]; [21],8130
same,cell count,[1]; [22],9240
same,z-score,[2]; [23],0.162 (inactive)
same,z-score,[2]; [24],0.559
same,z-score,[3],-0.615 (inactive)
Cc1nn(C)cc1-c1ccnc(N2CCCN(c3ccc(F)cc3)CC2)n1,fold change,[1]; [19],0.74 (inactive)
same,fold change,[1]; [20],1.79
same,cell count,[1]; [21],3170
same,cell count,[1]; [22],4290
same,z-score,[2]; [23],-0.739
same,z-score,[2]; [24],2.39
same,z-score,[3],0.77 (inactive)
Nc1ccn(C2CCC(CO)O2)c(=O)n1 (centres undefined),fold change,[1]; [19],0.958 (inactive) and 0.921 (inactive)
same,fold change,[1]; [20],1.84 and 0.793
same,cell count,[1]; [21],9800 and 8610
same,cell count,[1]; [22],10200 and 9350
same,z-score,[2]; [23],-0.101 (inactive)
same,z-score,[2]; [24],0.566
same,z-score,[3],0.445 (inactive)
same,inhibition,"[4]; at 0.5 µM, stronger effect = higher value",-21% (inactive)
same,inhibition,"[4]; measured here: combination with BGB IC20, at 0.005 µM",-12.9%
same,inhibition,"[4]; measured here: combination with BGB IC40, at 0.005 µM",8.5%
same,inhibition,[4]; [25],-10.6%
same,inhibition,"[4]; measured here: combination with cisplatin, at 0.5 µM, stronger effect = higher value",-35%
same,inhibition,"[4]; measured here: combination with cisplatin, at 5 µM, stronger effect = higher value",-13%
same,inhibition,"[5]; BGB combo, at 5 µM",-33.4%
same,inhibition,[5]; at 0.5 µM,-28.1% (inactive)
same,inhibition,"[5]; cisplatin combo, at 5 µM",-14%
same,inhibition,[5]; [26],-28.7%
same,inhibition,[5]; [27],-15.2%
same,inhibition,"[5]; single agent, at 5 µM",-52.9%
same,inhibition,"[6]; BGB IC20 combo, at 0.005 µM",-1.06%
same,inhibition,"[6]; BGB IC40 combo, at 0.005 µM",-15.6%
same,inhibition,"[6]; BGB IC40 combo, at 0.05 µM",-24.6%
same,inhibition,[6]; at 0.5 µM,-11.4% (inactive)
same,inhibition,"[6]; cisplatin combo, at 0.05 µM",-24.6%
same,inhibition,"[6]; cisplatin combo, at 0.5 µM",-24.3%
same,inhibition,"[6]; cisplatin combo, at 5 µM",15.2%
same,inhibition,"[6]; measured here: 5 uM single agent, at 5 µM",-2.52%
same,inhibition,[7]; at 0.5 µM,-18.2% (inactive)
same,inhibition,[7]; [25],-11.6%
same,inhibition,[7]; [28],-19.1%
same,inhibition,[7]; [29],-44%
same,inhibition,[8]; at 0.5 µM,-28.2% (inactive)
same,inhibition,"[8]; measured here: with BGB IC20, at 0.5 µM",-29.8%
same,inhibition,"[8]; measured here: with BGB IC20, at 5 µM",-10%
same,inhibition,"[8]; measured here: with cisplatin IC20, at 0.5 µM",-43.4%
same,inhibition,"[8]; measured here: with cisplatin IC20, at 5 µM",-30.1%
same,inhibition,"[8]; single agent, at 5 µM",-16.7%
same,inhibition,[9]; at 0.5 µM,-61.6% (inactive)
same,inhibition,"[9]; measured here: combination with BGB at IC20, at 0.5 µM",-74.6%
same,inhibition,"[9]; measured here: combination with cisplatin at IC20, at 0.5 µM",-68.6%
same,inhibition,[10]; at 0.5 µM,-9.09% (inactive)
same,inhibition,"[10]; measured here: combo with BGB at IC20, at 0.5 µM",-13.9%
same,inhibition,"[10]; measured here: combo with cisplatin at IC20, at 0.5 µM",-16.6%
same,inhibition,[11]; at 0.5 µM,7.61% (inactive)
same,inhibition,"[11]; measured here: inhibition with BGB combination, at 0.05 µM",-29.4%
same,inhibition,"[11]; measured here: inhibition with cisplatin combination, at 0.05 µM",-3.05%
same,inhibition,[12]; at 0.5 µM,-6.12% (inactive)
same,inhibition,[12]; [28],0.862%
same,inhibition,[12]; [29],2.6%
same,inhibition,[13]; at 0.5 µM,-21.2% (inactive)
same,inhibition,"[13]; measured here: BGB combination, at 0.5 µM",-29.5%
same,inhibition,"[13]; measured here: BGB combination, at 5 µM",-21.7%
same,inhibition,"[13]; measured here: cisplatin combination, at 0.5 µM",-25.6%
same,inhibition,"[13]; measured here: cisplatin combination, at 5 µM",-2.99%
same,inhibition,"[14]; BGB combination, concentration series, at 5 µM",-17.4%
same,inhibition,[14]; at 0.5 µM,-16.8% (inactive)
same,inhibition,"[14]; cisplatin combination, concentration series, at 5 µM",-7.33%
same,inhibition,[15],-3.66% (inactive)
same,inhibition,[15]; measured here: combo with BGB IC20,2.88%
same,inhibition,[15]; measured here: combo with cisplatin IC20,-17%
same,inhibition,[16]; at 0.5 µM,-0.679% (inactive)
same,inhibition,"[16]; cisplatin combination, at 0.5 µM",-0.865%
same,inhibition,"[16]; cisplatin combination, at 5 µM",-52%
same,inhibition,"[16]; measured here: BGB IC40 combination 0.05 uM, at 0.05 µM",24%
same,inhibition,"[16]; single agent, at 5 µM",-28.3%
same,inhibition,[17]; at 0.5 µM,-1.7% (inactive)
same,inhibition,"[17]; cisplatin combo, at 5 µM",11.7%
same,inhibition,"[17]; measured here: BGB IC40 combination, at 0.05 µM",-6.98%
same,inhibition,[17]; [28],-10.2%
same,inhibition,"[17]; single agent, at 5 µM",-30.2%
same,inhibition,[18]; at 0.5 µM,-50% (inactive)
same,inhibition,[18]; [26],-14.8%
same,inhibition,[18]; [27],-67.7%
same,inhibition,"[18]; single agent, at 0.05 µM",32.2%
same,inhibition,"[18]; single agent, at 5 µM",11.1%
